# Screens from PubChem.
# In the library only some 3.4% were active in any assay of this set; here they are far more common.
# PTPN22 inh 2 = blocks human PTPN22 phosphatase activity | Q9Y2R2 | AID 640 | recombinant LYP catalytic domain, DiFMUP fluorescence | inhibition, % at 2 µM | 0.21% of 96,000 active;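 active = inhibition at 2 µM at or above a set limit, the screen mean plus 3 SD, cut at about 24% in these data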;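 note: 0% = DMSO with enzyme and 100% = enzyme fully blocked by orthovanadate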
# Target sequence (Q9Y2R2 whole entry, looked up, the tested form may be a part): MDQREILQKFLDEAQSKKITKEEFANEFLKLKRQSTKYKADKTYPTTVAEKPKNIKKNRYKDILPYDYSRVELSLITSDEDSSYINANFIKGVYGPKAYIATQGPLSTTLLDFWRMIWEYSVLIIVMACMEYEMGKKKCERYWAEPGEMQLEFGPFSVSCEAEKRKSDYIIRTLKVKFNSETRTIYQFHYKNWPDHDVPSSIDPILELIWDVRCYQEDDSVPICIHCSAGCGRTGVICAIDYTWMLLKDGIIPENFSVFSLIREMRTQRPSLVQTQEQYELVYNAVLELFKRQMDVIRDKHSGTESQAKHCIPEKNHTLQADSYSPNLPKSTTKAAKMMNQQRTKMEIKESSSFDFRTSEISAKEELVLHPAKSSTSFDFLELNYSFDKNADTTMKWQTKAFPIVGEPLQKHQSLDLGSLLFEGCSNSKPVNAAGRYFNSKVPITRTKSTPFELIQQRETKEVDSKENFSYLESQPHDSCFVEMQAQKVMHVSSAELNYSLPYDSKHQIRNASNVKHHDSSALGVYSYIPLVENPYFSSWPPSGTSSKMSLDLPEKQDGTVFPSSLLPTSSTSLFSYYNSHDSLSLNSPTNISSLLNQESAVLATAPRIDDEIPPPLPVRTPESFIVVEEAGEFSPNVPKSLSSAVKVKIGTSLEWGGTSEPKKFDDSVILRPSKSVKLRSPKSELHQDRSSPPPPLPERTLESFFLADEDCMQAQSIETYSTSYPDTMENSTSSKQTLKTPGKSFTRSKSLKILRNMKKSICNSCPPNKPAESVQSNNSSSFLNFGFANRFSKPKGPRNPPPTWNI
# ERa coact pot = ER-alpha (human) coactivator binding potentiation; TR-FRET ERalpha-LBD/SRC-Cy5 coactivator binding, 2 h; 100 = basal binding, no effect; coactivator binding (% of control), % at 25.6 µM; 1.3% of 86,000 active; AID 639; in the data active = activity above about 200%;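 note: binding measured in presence of low estradiol as agonist stimulus; 0% = peptide alone without receptor and 100% = receptor with peptide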
# LYP act = increases human PTPN22 phosphatase activity. Q9Y2R2. recombinant LYP, DiFMUP fluorescence; 0 = plate median, 100 = signal doubled. activation, % at 2 µM. 0.11% of 96,000 active. AID 697;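 active = activation at 2 µM above a set limit, the mean plus 5 SD, cut at about 37% in these data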
# FAK blocker = inhibitors of human focal adhesion kinase. inhibition, %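 (tested at 7 µM)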. AID 727. Q05397. 0.84% of 97,000 active. biochemical FAK kinase activity assay; in the data active = inhibition above about 19%;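 note: 0% = DMSO and 100% = reference compound high control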
# ERa coact inh = ER-alpha (human) coactivator binding inhibition. TR-FRET ER-alpha LBD / SRC-1 peptide, estradiol-bound. inhibition, % at 25.6 µM. 1.7% of 86,000 active. AID 629; in the data active = inhibition above about 50%;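 note: 0% = receptor plus peptide control and 100% = peptide only without receptor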
# ERb SRC1 inh = ER-beta (human) coactivator binding inhibition | AID 633 | Q92731 | inhibition, % at 25.6 µM | TR-FRET ER-beta LBD / SRC1-Cy5 peptide binding; receptor agonist-loaded with 1 µM estradiol | 1.3% of 86,000 active;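 active = compounds whose percent inhibition of the receptor-coactivator binding signal exceeds about 50% in the single-dose screen, limit read from the data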;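 note: 0% = receptor plus peptide wells without compound and 100% = peptide-only wells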
# LYP act confirm = LYP (PTPN22) phosphatase activation confirmation | Recombinant LYP, DIFMUP fluorescence; zero set by plate's median compound well | 100 tested, under 10 active | activation, % at 2 µM | shares compounds with LYP act; call rule not given here
# The depositor's hits bear a star; / = no result shown; + = active, no number; [ ] = another dose, or the depositor's remark.
SMILES,PTPN22 inh 2,ERa coact pot,LYP act,FAK blocker,ERa coact inh,ERb SRC1 inh,others
CCOC(=O)c1cncc(C(=O)O)c1,7.6,/,-4.3,-8.0,/,/,
CC(C)c1nc2sc3c(NCc4ccccc4)ncnc3c2c2c1COC(C)(C)C2,-7.6,365.7*[fluorescence artefact?],6.6,-1.2,10.0,24.8,
Cc1nc2scc(-c3ccco3)c2c(=O)n1/N=C/N(C)C,4.8,72.3,-9.0,-3.6,26.8,42.5,
O=C(Nc1ccc2oc(-c3ccccc3Cl)nc2c1)c1ncn[nH]1,2.0,224.1*[fluorescence artefact?],-6.9,4.6,66.5*[fluorescence artefact?],50.0*[fluorescence artefact?],
NC(=O)c1ccc([N+](=O)[O-])cc1SCc1ccccc1,-3.5,54.4,5.7,13.7,39.3,53.3*[fluorescence artefact?],
CN1CCN(S(=O)(=O)c2ccc(NC(=O)Cc3cccs3)cc2)CC1,-24.5,71.5,21.1,0.5,39.6,44.0,
CN1c2ccsc2C(O)=C(C(=S)Nc2ccc(F)c(Cl)c2)S1(=O)=O,-4.3,92.2,6.8,-4.6,-2.4,-0.3,
N#Cc1c(Cl)c(Cl)c2nnc(-c3ccc(Br)cc3)n2c1Cl,14.0,/,-10.4,-5.9,/,/,
O=C(c1cc(-c2ccccn2)nc2c(Cl)cccc12)N1CCN(C(=O)C2CCCO2)CC1 (configuration not stated),-45.7,84.6,44.6*,-0.4,1.4,19.6,LYP act confirm=-3.2
CCc1onc(C)c1C(=O)Nc1cc(C)ccc1OC,-44.2,121.1,40.0*,-0.4,-0.5,0.9,LYP act confirm=-3.7
O=C(c1cc(-c2ccncc2)nc2ccc(Cl)cc12)N1CCN(C(=O)C2CCCO2)CC1 (configuration not stated),4.4,84.5,-4.7,1.1,-5.1,0.5,
Cc1ccc(-c2nc3ccccc3[nH]2)cc1NC(=O)c1ccc2c(c1)OCO2,8.3,/,-5.3,-2.6,/,/,
Cc1nn(Cc2ccc(C(=O)Nc3nc4c(C)cccc4s3)o2)c(C)c1Br,6.7,136.5,-5.4,-1.3,50.3*,26.9,
COc1ccc(-c2ccc(-c3noc(-c4ccc(OC)c(OC)c4)n3)c(OC)n2)cc1,/,86.6,/,/,80.5*,44.2,
CC(C)(C)OC(=O)N1CCN(c2ccc(NC(=O)Cn3nnc(-c4ccccc4)n3)cc2)CC1,-2.9,43.9,1.6,12.8,30.9,50.5*,
O=S(=O)(/N=C(\Sc1ccc(Cl)cc1)c1ccccc1)c1ccccc1,-3.9,27.4,0.4,1.6,77.3*,55.2*[fluorescence artefact?],
CCCCCc1nnc(NC(=O)Cc2cccs2)s1,12.5,20.2,-16.8,17.3,94.2*[fluorescence artefact?],82.0*,
Cc1ccc(NC(=O)CN(C)c2ccc(S(=O)(=O)N3CCN(C)CC3)cn2)cc1,2.6,480.9*[fluorescence artefact?],-2.0,3.5,-66.4,5.2,
COC(=O)c1cc2c(=O)n3ccccc3nc2n(Cc2cccnc2)c1=N,10.8,105.0,-7.7,6.8,-8.8,6.1,
COc1ccc(Cl)cc1-c1nc(-c2ccncc2)no1,-5.1,268.4*,4.7,-1.5,29.7,33.7,
Cc1ccc(-n2nnnc2SCC(=O)N2CC(=O)Nc3ccccc32)cc1,-3.5,/,5.4,0.1,/,/,
O=C(OCn1ncc(Cl)c(Cl)c1=O)c1cccc(C(F)(F)F)c1,-1.2,/,3.7,-0.2,/,/,
COc1cccc(CNC(=O)C2CCCN(S(=O)(=O)c3c(C)[nH]c(=O)[nH]c3=O)C2)c1 (configuration not stated),11.7,106.4,-9.7,-2.2,-2.6,-2.7,
CSc1nnc2c3cc(F)ccc3n(Cc3ccccc3)c2n1,/,336.3*,/,/,15.5,19.3,
COc1cc2cc(CN(Cc3nnnn3Cc3ccco3)C3CCCCC3)c(=O)[nH]c2cc1OC,7.3,80.2,-7.6,9.6,7.7,0.7,
COc1cccc(C(=O)CSc2nnnn2C2CCCCC2)c1,6.8,/,-10.6,0.6,/,/,
